Assay results from PubChem BioAssay (NCI).
The panel holds about 83,000 compounds, 20% with a hit somewhere; the sample as a whole holds those more often.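 Cells were grown in 96-well plates and exposed to the test compound at a single concentration for 48 hours; results are reported as percent growth, with values below 10 considered active.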 A number with no mark means an inactive call. The source made the active and inactive calls.

Test system: HL-60(TB) leukemia
Test: NCI-60 one-dose screen, 48 h (100 = growth as untreated, 0 = no growth, -100 = all killed)
Conditions: 10 µM unless noted

SMILES | growth
COc1cc(OC)c(C(=O)/C=C/c2ccc(C#N)cc2)c(OC)c1 | -7.85% (active)
C#Cc1cccc(NC(=O)c2ccc(NC(=O)C=C)cc2)c1 | 80.6% [8.25 µM]
CC(C)=CCCC(C)c1ccc(C)c2c1OCN(CCCCCO)C2 (centres undefined) | 51.7%
O=C1C(Br)=C(c2ccccc2)C(=O)C(Br)=C1c1ccccc1 | 78.6%
O=C(Nc1nc(-c2ccc(Br)cc2)cs1)c1cc(-c2ccc(Br)cc2)nc2ccc(Cl)cc12 | 96.6%
COC(=O)c1[nH]cnc1/N=N/N(C)CCO | 86.5%
COc1ccc(C(=O)C(C)Br)cc1OC (centres undefined) | 96.7%
CCOC(=O)Sc1ncnc2nc[nH]c12 | 2.99% (active)
COC(=O)c1ccc(=O)oc1 | 96.2%
CCCCCCCCCCCC[N+](C)(C)Cc1ccccc1 | -52.6% (active)
COc1cccc(C(Cc2ccccc2)Nc2ccccc2)c1OC (centres undefined) | 96.3%
O=[N+]([O-])c1cccc(C2CC(c3ccccc3)=Nc3ccccc3S2)c1 (centres undefined) | 84.7%
c1ccc2c(-c3nc(-c4c[nH]c5ccncc45)cs3)c[nH]c2c1 | 45.9%
CCN(CC)CC(C)Nc1ccc(C)c2sc3ccccc3c(=O)c12 (centres undefined) | 50.8%
O=[N+]([O-])c1cc(S(=O)(=O)OCC2CO2)ccc1Cl (centres undefined) | 80.2%
C=CCN(CC=C)C(=O)[C@H](CC)[C@@H]1CC[C@@H](C)[C@@H]([C@H](C)[C@@H](O)[C@@H](C)C(=O)[C@H](CC)C2O[C@]3(C=C[C@@H](O)[C@]4(CC[C@@](C)([C@H]5CC[C@](O)(CC)[C@H](C)O5)O4)O3)[C@H](C)C[C@@H]2C)O1 (some centres undefined) | -36.8% (active)
COc1cc(-c2nn(-c3ccc(C)cc3)cc2C(=O)O)ccc1O | 82.2%
C[n+]1c2ccccc2c(Nc2ccc(NS(=O)(=O)CCCCN=C(N)N)cc2)c2ccc(N)cc21 | 16.7%
NS(=O)(=O)c1ccc(C(=O)N=Nc2c(O)[nH]c3ccc(Cl)cc23)cc1 | 102%
CCOc1ccc2c(c1)/C(=C\C=C\C1CC(C)C3CC(OCC)CCC3N1CC)CC(C)N2CC (centres undefined) | -35.7% (active)

SMILES | growth
COc1ccc(N2C(=O)C(Oc3ccccc3)C2c2ccc(C)cc2)cc1 (centres undefined) | 85.4%
O=C(Cc1ccccc1)c1ccc(O)c(Cl)c1 | -21.1% (active)
Cn1cc(-c2noc(-c3cn(C)c4ncc(F)cc34)n2)c2cc(Cl)ccc21 | 82.6%
COC1(OC)C2(Cl)CCC1(Cl)C(Cl)=C2Cl | 139%
COc1ccc2[nH]cc(-c3noc(C(=O)c4cn(C)c5ccc(F)cc45)n3)c2c1 | 81.7%
COC(=O)c1ccc2[nH]c(O)c(C(=Nc3ccc(N(C)C(=O)CN4CCN(C)CC4)cc3)c3ccccc3)c2c1 | -14.4% (active)
CCOC(=O)c1c(C(=O)c2cn(C)c3ccc(Br)cc23)c(-c2cn(C)c3ccc(Br)cc23)n(NC(=O)OC(C)(C)C)c1C | 100% [100 µM]
CC(N)C(Cc1ccc(Cl)cc1)c1ccc(Cl)cc1 (centres undefined) | 25.9%
COc1ccc(CN2C(=O)/C(=C\C(=O)c3ccc(OCCN4CCCC4)cc3)c3ccccc32)cc1 | 4.86% (active)
COc1cc(OC)c(NC(=O)c2cc3ccccc3cc2O)cc1Cl | 22%
C=C1CCC2C3(C)COC(C)(C)OC3CCC2(C)C1C/C=C1/C(=O)OCC1Oc1ccccc1OC (centres undefined) | 38.6%
Nc1nc2ccc([C@@H]3Nc4ccc5[nH]ncc5c4[C@H]4[C@H]5CCC(C5)[C@H]43)cc2s1 | 12.4%
COc1ccc(C/C(C)=C(\c2ccc(Cl)cc2)c2ccc(OCCN3CCCC3)cc2)cc1 | 76.9%
COc1ccc(C(=O)c2cc(OC)c(C)c(OC)c2)cc1OC(=O)CCl | -28.5% (active)
O=[N+]([O-])c1ccc(-c2nc(N(CCO)CCO)c3ccccc3n2)o1 | -11.1% (active)
COc1ccc(-c2cc(-c3ccc(Cl)cc3)c(C#N)c(=O)n2CCCCC(=O)NO)cc1 | 92.7%
COCC(=O)NNc1[nH]c(-c2ccc(OC)cc2)cc1C#N | 6.53% (active)
Cc1ccc(-c2c3c(N)nc(-c4ccncc4)nc3nc3c2c(C)nn3-c2ccccc2)cc1 | 97%
CCCC(C)c1ccc(OCCCCCCN2CCNCC2)cc1 (centres undefined) | -44.9% (active)
